# An excerpt weighted towards active compounds, which were near 7.3% of everything screened.
# ELG1 genotox = genotoxicity induction in ELG1-luciferase HEK293T cells; HEK293T ELG1-luciferase reporter, luminescence, 16 h; Potency, µM (series often up to 46 µM), most hits filed as activators; actives 1.3% (n = 330,000); AID 504466; note: nearly all actives have a fitted effect of over 60% in size
#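 Genotoxic stress is detected as increased luminescence from luciferase-tagged ELG1 in HEK293T cells, measured with ONE-Glo after a 16 hr treatment at 37 °C.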
# NPC1 prom act = activators of NPC1 promoter. Huh7 NPC1 promoter luciferase reporter, 24 h. Potency, µM (top dose mostly 9.22 µM), most hits filed as activators. actives 2.4% (n = 320,000). AID 485313; note: nearly all actives have a fitted effect of over 60% in size
#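 Luminescence read-out of NPC1 promoter-driven luciferase in stably transfected Huh7 cells; compounds delivered in DMSO and left 24 h at 37C, 5% CO2, qHTS titration format.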
# FLuc counter = firefly luciferase modulation, counter-screen for miR-21 project. purified FLuc, Km substrates, luminescence inhibition. Potency, µM (series often up to 57.5 µM), most hits filed as inhibitors. P08659. actives 6.9% (n = 360,000); note: nearly all actives have a fitted effect of over 55% in size
# Target sequence (P08659 whole entry, looked up): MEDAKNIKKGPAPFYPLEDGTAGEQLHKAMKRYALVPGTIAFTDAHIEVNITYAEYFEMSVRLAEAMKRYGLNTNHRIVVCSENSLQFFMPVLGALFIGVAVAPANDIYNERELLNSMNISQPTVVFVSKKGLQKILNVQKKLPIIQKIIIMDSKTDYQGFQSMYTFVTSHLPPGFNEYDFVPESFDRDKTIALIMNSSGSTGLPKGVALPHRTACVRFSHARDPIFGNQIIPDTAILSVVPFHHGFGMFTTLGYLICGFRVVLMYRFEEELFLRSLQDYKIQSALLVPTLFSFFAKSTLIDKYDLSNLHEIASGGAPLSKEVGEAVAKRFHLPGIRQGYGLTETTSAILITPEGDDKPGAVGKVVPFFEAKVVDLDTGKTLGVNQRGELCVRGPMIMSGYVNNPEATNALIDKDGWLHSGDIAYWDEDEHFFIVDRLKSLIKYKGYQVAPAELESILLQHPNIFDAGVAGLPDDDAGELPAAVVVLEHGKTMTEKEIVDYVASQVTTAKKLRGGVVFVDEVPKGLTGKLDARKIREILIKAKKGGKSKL
#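 Purified P. pyralis luciferase (10nM final) with 10uM D-luciferin and 10uM ATP (Km levels) in 50mM Tris acetate pH 7.5, 10mM Mg acetate, 0.01% Tween-20, 0.05% BSA; qHTS 6-point titration, ~60 µM downward; luminescence read.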
# SMN2 splice enh = SMN2 splice variant enhancement; actives 2.8% (n = 210,000); HEK293 SMN2-luciferase splicing reporter, luminescence, 30-36 h; Potency, µM (top dose mostly 46.1 µM), hits mostly activators; AID 1458; note: nearly all actives have a fitted effect of over 55% in size
#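 HEK293 cells carry an SMN2 […]–luciferase reporter in which exon 7 inclusion puts luciferase in frame. Cells were plated 10-12 h before compound addition, then incubated 30-36 h at 37C. ONE-Glo luminescence was read; sodium butyrate at 4.5 mM final served as control.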
# Rab9 promoter act = activates the Rab9 promoter. Huh7 Rab9 promoter-luciferase reporter, luminescence, 24 h. Potency, µM (doses to about 9.22 µM), hits mostly activators. actives 2.8% (n = 320,000). AID 485297; note: nearly all actives have a fitted effect of over 60% in size
#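 Rab9 promoter-driven luciferase in stably transfected Huh7 cells; 1500 cells/well rested 2 h, exposed to compound in DMSO for 24 h at 37 °C, 5% CO2. Luminescence read 10 min after adding luciferase reagent at ambient temperature.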
# p53 reactivation = mutant p53 re-activation in reporter cells; H1299 p53-A138V BP100-luciferase reporter, luminescence, 24 h; Potency, µM (titrated, usually from 92.2 µM), usual class: activators; actives 0.063% (n = 320,000); note: nearly all actives have a fitted effect of over 45% in size
#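 H1299 (p53-null), stable ts p53-A138V + BP100-Luc; 1000 cells/well, Opti-MEM/10% FBS; cpd 4 pt, 1:5; 24 h, 37 deg C, 5% CO2; detection reagent 10 min RT; luminescence.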
# A number is an active result; – = inactive; ? = inconclusive; · = no result given; [ ] = another dose, or the depositor's remark. Calls come from the whole dose curve; as a rule, active = well fitted curve in the direction sought with a large enough effect; inconclusive = small, poorly fitted or top-dose-only effect, or another doubt; inactive = no such curve, though single readings can be large; an effect the other way counts as inactive or inconclusive.
SMILES,ELG1 genotox,NPC1 prom act,FLuc counter,SMN2 splice enh,Rab9 promoter act,p53 reactivation
CCOC(=O)c1cccc(N/C=C/C(=O)c2ccc(OC)c(OC)c2)c1,?,0.631µM,10.7µM,–,1.58µM,–
COc1ccc(CCNC(=O)c2cc(-c3ccccn3)nc3ccccc23)cc1,–,–,–,·,–,–
COc1cc(N)ccc1NC(=O)c1cc2ccccc2o1,?,4µM,11µM,·,3.2µM,·
Cc1occc1C(=O)Nc1cc(C(C)(C)C)on1,5.17µM,2.82µM,6.01µM,14.1µM,1.58µM,?
COc1ccc(C(=O)O/N=C(\N)c2ccncc2)cc1OC,–,–,–,–,–,?
COc1ccc(OCC(=O)N/N=C/c2ccc(N(C)C)cc2)cc1,–,–,13.5µM,–,–,–
O=[N+]([O-])c1ccc(OCn2cncn2)cc1,–,–,–,·,–,–
Cc1nn2c(=O)c(NC(=O)c3ccc(F)cc3)cnc2s1,–,–,–[2.3 µM],–,–,–
O=C(N/N=C/c1cccnc1)c1cc2ccccc2o1,–,–,?,–,–,–
COc1ccc(CC(=O)OCC(=O)c2c[nH]c3ccccc23)cc1,–,–,?,·,–,–
Cc1ccc2c(c1)c1c(c(=O)n(Cc3ccccc3)c(=O)n1Cc1ccccc1F)n2C,·,·,–,·,·,·
CCc1ccc(S(=O)(=O)c2nnn3c2nc(N2CCOCC2)c2sccc23)cc1,·,·,–,·,·,·
Cc1ccc(Nc2nnc(SCC(=O)NCCN3C(=O)CSC3=O)s2)cc1,–,–,8.5µM,?,–,?
Cn1c(N)c(C(=O)/C=C/c2ccccc2)c(=O)[nH]c1=O,?,?,17µM,·,?,?
O=C(N/N=C\c1ccc2c(c1)OCO2)c1ccco1,15µM,3.2µM,8.5µM,·,1.8µM,?
O=C(O)c1ccc(/C=C/C(=O)c2ccc3c(c2)OCCCO3)cc1,?,?,0.076µM,·,?,–
CCCCCOc1ccc(/C=C/C(=O)Nc2sc(C)c(C)c2C(=O)OCC)cc1OC,·,·,–,–,·,·
COc1cc2[nH]c(C(=O)N3CC(C)OC(C)C3)cc2c(OC)c1OC (stereo unspecified),–,–,–,·,–,–
Cc1ccc2oc3nc(C)c(C(=O)O)cc3c(=O)c2c1,–,2.82µM,13.5µM,5.62µM,2.24µM,–
C=C1CCO[C@@]2([C@H](O)[C@@](C)(O)CO)NC(=O)[C@]1(O)NC2=O,·,·,·,–[9.22 µM],·,·
COc1ccc(-c2noc(-c3ccccc3C(=O)Nc3cccnc3)n2)cc1OC,–,–,?,–,–,–
COc1cc(C(=O)Nc2cccc3cccnc23)cc(OC)c1OC,–,–,–,–,–,–
CCC(C)C(=O)Nc1nc2ccc(OC)cc2s1 (stereo unspecified),?,2.51µM,12µM,·,2.51µM,?
COc1ccc(C2C(C(N)=O)=C(C)Nc3nc(CCCO)nn32)c(OC)c1 (stereo unspecified),·,·,–,–,·,·
CSc1ccccc1NC(=O)c1cccs1,–,–,–,–,–,–
SMILES,ELG1 genotox,NPC1 prom act,FLuc counter,SMN2 splice enh,Rab9 promoter act,p53 reactivation
N#C/C(=C\c1ccc2c(c1)OCCO2)C(=O)Nc1nccs1,–,–,0.601µM,·,–,–
CCOC(=O)Cc1csc(NC(=O)Nc2cccc(Cl)c2)n1,–,–,5.4µM,–,–,–
O=S(=O)(NCc1nc2cccnc2n1Cc1ccccc1Cl)c1ccc(F)c(Cl)c1,·,·,–,·,·,·
CSc1ncc2c(n1)-c1ccccc1N(Cc1ccccc1)S2(=O)=O,·,·,–,·,·,·
COCC(=O)N1CCC[C@@]2(CCN(Cc3ccc(C#N)cc3)C2)C1,·,·,·,–,·,·
CC(OC(=O)c1ccc(Br)o1)C(=O)Nc1ccc2c(c1)OCCO2 (stereo unspecified),–,–,·,·,–,–
COc1cc(-c2nc(-c3cccnc3)no2)cc(OC)c1OC,–,–,–,–,–,–
CCOC(=O)c1c(C)[nH]c(C(=O)CSc2ccc(Cl)cc2)c1C,?,?,6µM,11µM,?,–
Cc1cc(OC(=O)c2ccccc2Cl)cc(=O)n1C,–,–,15µM,–,–,–
Cn1/c(=N/NC(=O)c2cccc(OC(F)F)c2)sc2ccccc21,–,–,?,–,–,–
Cc1cc(C)n2nc(CCCO)nc2n1,–,–,–,·,–,–
CCOc1ccc2oc(=O)cc(CN3CCN(c4ccc(Cl)cc4)CC3)c2c1,·,·,–,–,·,·
Cc1ccc(-c2nc3ccc(C(=O)O)cc3nc2-c2ccc(C)cc2)cc1,–,–,–,–,–,–
O=C(CSc1cn(Cc2ccccc2)c2ccccc12)N1CCOCC1,18.4µM,?,23.9µM,12.6µM,–,–
O=C(N/N=C/c1ccc([N+](=O)[O-])o1)c1cc2ccccc2o1,–,–,–,·,–,–
Nc1ccc2oc(-c3ccccc3Br)nc2c1,·,·,3.4µM,13µM,·,·
Cc1noc(C)c1C(=O)N1CCC[C@@]2(CCN(C(c3ccccc3)c3ccccc3)C2)C1,·,·,·,–,·,·
O=C(Nc1cccc(-c2cn3c(n2)SCC3)c1)c1ccc2c(c1)OCO2,–,–,10.7µM,–,?,–
CCOc1ccc(-c2nnc(-c3ccco3)o2)cc1OCC,?,–,?,–,?,?
CCOC(=O)Cc1csc(NC(=O)c2ccc3c(c2)OCO3)n1,–,–,12µM,?,–,?
CC(=O)Nc1nc2ccc(Br)cc2s1,?,3.16µM,16.9µM,–,2.82µM,?
COc1ccc(C(=O)[C@]2(C)C=C(c3ccc(OC)cc3)[C@H](C)C2)cc1,·,·,·,–,·,·
CCOc1ccc2noc3c2c1C(=O)c1ccccc1-3,–,–,–,–,–,–
CCNc1oc(-c2cccc3ccccc23)nc1C#N,·,·,?,–,·,·
O=c1cc(-c2ccc(O)cc2)oc2ccccc12,?,?,11µM,?,?,–
SMILES,ELG1 genotox,NPC1 prom act,FLuc counter,SMN2 splice enh,Rab9 promoter act,p53 reactivation
Cc1ccc2oc(C(=O)N(Cc3ccncc3)CC3CCCO3)c(C)c2c1 (stereo unspecified),?,?,11µM,·,?,–
Cc1cc(NC(=O)NC(=O)c2cccc(OC(F)(F)C(F)F)c2)n[nH]1,?,2.5µM,–,5.6µM,2.2µM,–
O=C(Cn1[nH]c(=O)c2ccccc2c1=O)N1CCN(S(=O)(=O)c2ccc(Cl)cc2)CC1,–,–,–,·,–,–
CCCCN(C)CCNC(=O)c1ccc2c(=O)n(CCc3ccccc3)c(=O)[nH]c2c1,·,·,–,–,·,·
CNC(=O)CCc1nc(-c2ccc(C(C)(C)C)cc2)no1,–,?,4.78µM,–,–,–
COc1ccc(C)cc1NC(=O)n1ncc2c(C)cccc21,–,–,7.6µM,·,–,–
O=C(O)CCC(=O)Nc1cccc(C(=O)Nc2cccc(Cl)c2)c1,–,–,?,–,–,–
CC(=O)c1cc2c(=O)c3cc(C)ccc3oc2nc1C,10.3µM,?,8.49µM,12.6µM,3.55µM,–

# Assay outcomes as filed in PubChem.
